Rows were chosen to be rich in hits. Some 2.6% of all compounds tested hit in one or more screens of this group.
Fam108B counter = mouse Fam108B serine hydrolase inhibitors, primary screen, counter-screen for RBBP9 inhibitor project, biochemical, fluorescence polarization | AID 1947, 2009 | inhibition, % at 9.51 µM | recombinant Fam108B, FP-Rh probe fluorescence polarization | 300,000 compounds, 0.33% hits;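 active = inhibition above the screen mean inhibition plus 3 SD, computed separately per campaign, cut at about 18% in these data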;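 note: inhibitors lower polarization as less probe binds the enzyme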
TCR-CD3 inh = inhibitors of human TCR-CD3 interaction, primary screen, biochemical, fluorescence, TAMRA-labeled TCR probe. inhibition, % at 9.4 µM. 360,000 compounds, 0.37% hits. AID 651800, 2012; in the data active = inhibition above about 19%;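 note: recombinant mutant TCR 2C K166C tagged with TAMRA read by polarization; 0% = receptor in buffer alone and 100% = receptor with positive control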
SIAE inh = human SIAE inhibitors, primary screen, biochemical, fluorescence polarization, FP-Rh probe, 1536-well HTS. Sialate O-acetylesterase (Homo sapiens), Q9HAT2. SIAE FP-Rh probe binding. inhibition, % at 9.66 µM. 370,000 compounds, 0.69% hits. AID 1053197, 2014;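 active = inhibition above a cutoff: mean of compounds within the control limits plus 3 SD of those, cut at about 17% in these data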;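 note: 0% = plate median of compound wells and 100% = probe without SIAE protein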
PRMT1 inh = PRMT1 methyltransferase inhibitors, primary screen, biochemical, fluorescence polarization | Protein arginine N-methyltransferase 1 (Homo sapiens), Q99873 | recombinant PRMT1, activity-based probe fluorescence polarization | inhibition, % at 2.79 µM | 370,000 compounds, 1.3% hits | AID 652257, 2013;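 active = inhibition above about 21% made by adding two undisclosed values, limit read from the data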
Target sequence (Q99873 whole entry, looked up): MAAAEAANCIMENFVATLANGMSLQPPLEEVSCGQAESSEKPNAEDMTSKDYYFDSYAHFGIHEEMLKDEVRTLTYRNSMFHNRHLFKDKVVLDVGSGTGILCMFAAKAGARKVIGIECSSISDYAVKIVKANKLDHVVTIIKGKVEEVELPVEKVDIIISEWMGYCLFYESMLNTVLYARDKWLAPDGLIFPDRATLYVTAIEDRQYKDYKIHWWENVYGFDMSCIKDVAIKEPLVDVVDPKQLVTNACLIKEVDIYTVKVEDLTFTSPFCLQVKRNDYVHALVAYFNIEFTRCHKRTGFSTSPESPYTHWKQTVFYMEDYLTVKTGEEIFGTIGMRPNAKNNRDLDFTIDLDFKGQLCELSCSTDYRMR
PME-1 primary = PME-1 inhibitors via competitive probe labeling, primary screen, biochemical, fluorescence polarization, FP-Rh probe, HTS. Protein phosphatase methylesterase 1 (Homo sapiens), Q9Y570. recombinant PME-1. inhibition, % at 5.9 µM. 320,000 compounds, 0.53% hits. AID 2130, 2009;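 active = inhibition above the campaign mean of all compounds plus 3 SD, cut at about 26% in these data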;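 note: competitive labeling of PME-1 active site by serine hydrolase directed probe; 0% = PME-1 with DMSO and 100% = wells lacking PME-1 enzyme; inhibitors block probe labeling so polarization falls and inhibition rises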
PAD4 FP inh = human PAD4 inhibitors, primary screen, biochemical, fluorescence polarization, 1536-well format | 330,000 compounds, 0.41% hits | inhibition, % at 6.36 µM | recombinant PAD4, RCA probe fluorescence polarization | Protein-arginine deiminase type-4 (Homo sapiens), Q9UM07 | AID 485272, 2010;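 active = percent inhibition above a cutoff equal to the mean of all tested compounds plus 3 SD, cut at about 15% in these data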;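 note: 0% = PAD4 with RCA probe and DMSO and 100% = probe without PAD4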
PRMT1 inh conf = PRMT1 methyltransferase inhibitors, confirmation, biochemical, fluorescence polarization, triplicate | 3,300 compounds, 42% hits | recombinant His-PRMT1, activity-based probe fluorescence polarization | inhibition, % at 2.79 µM | shares compounds with PRMT1 inh | AID 687036, 2013;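 active = mean inhibition across replicates above the hit cutoff derived for the earlier primary screen, cut at about 22% in these data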
* hit, by the source's call.

For CC1CCN(S(=O)(=O)c2ccc(Cl)cc2)CC1 the results were Fam108B counter -3, TCR-CD3 inh 7, SIAE inh 0, PRMT1 inh -1, PME-1 primary 4 and PAD4 FP inh 2.
`N#C/C(=C\c1ccccc1)C(=O)N(c1ccccn1)C1CCCCC1` gave Fam108B counter -3, TCR-CD3 inh -6, SIAE inh 8, PRMT1 inh -1, PME-1 primary -2 and PAD4 FP inh -4.
`CCOc1ccc2nc(Cl)c(C3CC(c4ccco4)=NN3S(=O)(=O)c3ccccc3)cc2c1` (centres undefined) gave Fam108B counter -8, TCR-CD3 inh -14, SIAE inh -18, PRMT1 inh 32*, PME-1 primary 0, PAD4 FP inh 1 and PRMT1 inh conf 0.
For O=C(CSc1nc2ccccc2c(=O)n1Cc1ccco1)NCc1ccco1 the results were Fam108B counter -6, TCR-CD3 inh 1, SIAE inh -1, PRMT1 inh 14, PME-1 primary 6 and PAD4 FP inh 0.
Screening O=C1C=CC(=O)N1CCNc1ncc(C(F)(F)F)cc1Cl returned TCR-CD3 inh -5, SIAE inh 4, PRMT1 inh 92* and PRMT1 inh conf 90*.
For CCOc1cccc(N2C(=O)CC(N3CCC(C(N)=O)(N4CCCCC4)CC3)C2=O)c1 (centres undefined) the results were Fam108B counter 4, TCR-CD3 inh 5, SIAE inh 0, PRMT1 inh 40*, PME-1 primary 2, PAD4 FP inh -1 and PRMT1 inh conf 0.
Screening S=c1[nH]c2ccc(Cc3ccc4[nH]c(=S)[nH]c4c3)cc2[nH]1 returned Fam108B counter 4, TCR-CD3 inh -5, SIAE inh 1, PRMT1 inh 30*, PME-1 primary 2, PAD4 FP inh -1 and PRMT1 inh conf 7.
For CCCCCCC(=O)N(O)C1CC(=O)N(c2ccc(Br)cc2)C1=O (centres undefined) the results were Fam108B counter 0, TCR-CD3 inh -14, SIAE inh -4, PRMT1 inh 42*, PME-1 primary -10, PAD4 FP inh -7 and PRMT1 inh conf 73*.
Cc1nn(CC(=O)NC2CCCCC2)c(C)c1[N+](=O)[O-] was read as TCR-CD3 inh 0, SIAE inh 2 and PRMT1 inh 1.
Screening CCN1CCN(Cc2ccc(NC(=O)c3ccc(C)c(NC(=O)c4nccn4C)c3)cc2C(F)(F)F)CC1 returned Fam108B counter -1, TCR-CD3 inh -4, SIAE inh 0, PRMT1 inh -1, PME-1 primary 1 and PAD4 FP inh 3.
For O=C(NCCNCc1ccccc1)c1ccco1 the results were TCR-CD3 inh 1, SIAE inh 11, PRMT1 inh 28* and PRMT1 inh conf 8.
For CCN(C(=O)COC(=O)c1ccc(Cl)c(S(=O)(=O)N2CCCCC2)c1)C1CCS(=O)(=O)C1 (centres undefined) the results were TCR-CD3 inh 2, SIAE inh 0, PRMT1 inh -7 and PAD4 FP inh -7.
`Cc1cccc2c1CCC1CN(Cc3ccccc3)S(=O)(=O)N21` (centres undefined) gave SIAE inh 3 and PRMT1 inh -1.
`CC(=O)N1CCN(c2cc(-c3ccco3)nc3cc(-c4ccccc4)nn23)CC1` gave SIAE inh -9, PRMT1 inh 51* and PRMT1 inh conf 8.
`CCc1ccc(NC(=O)C(C)Sc2nc(-c3ccco3)c(C#N)c(=O)[nH]2)cc1` (centres undefined) gave Fam108B counter 0, TCR-CD3 inh -3, SIAE inh -13, PRMT1 inh 26*, PME-1 primary -1, PAD4 FP inh 0 and PRMT1 inh conf 38*.
For O=C1CC(Sc2nnc(-c3ccccc3)o2)C(=O)N1c1ccccc1 (centres undefined) the results were Fam108B counter -1, TCR-CD3 inh 2, SIAE inh 6, PRMT1 inh 68*, PME-1 primary 7, PAD4 FP inh 2 and PRMT1 inh conf 60*.
Screening COc1cccc(NC(=O)C2CC(=O)n3cnnc3S2)c1 (centres undefined) returned Fam108B counter 3, TCR-CD3 inh -3, SIAE inh 1, PRMT1 inh 79*, PME-1 primary 4, PAD4 FP inh -2 and PRMT1 inh conf 61*.

Source: PubChem BioAssay
